Results reported in the supplement of paper PMC10477191.
± gives the standard deviation of the averaged measurements.

tested on: Drosophila ezoana antennal basiconic sensillum ab2; test: odor-evoked OSN spike response (post minus pre-stimulus); higher = stronger neuronal excitation; details: odor dilution: 10^-4
Protocol: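 Single sensillum recordings from antennal basiconic sensilla of D. ezoana. A 500 ms pulse of odorant (10^-4 in mineral oil or DMSO) was delivered; the response is the change in action potential frequency between the 1 s pre- and post-stimulus windows (spikes/s).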

| Compound | odor-evoked OSN spike response [spikes/s] |
| --- | --- |
| CC(C)=O [acetone] | 73.7 ± 37 |
